C diff growth – blocks growth of Clostridium difficile. actives 0.25% (n = 86,000). Clostridium difficile clinical isolate growth, OD600, 24 h; stronger effect = lower value. growth activity, negative = inhibition, % at 16 µg/mL (by protocol);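 active = mean growth activity at or below -80% and every replicate also at or below -80%; inconclusive = mean at or below -80% but some replicate above -80%; inactive = mean growth activity above -80%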
T cruzi growth-1 – T. cruzi proliferation inhibition | T. cruzi beta-gal in NIH3T3, GalScreen luminescence, 90 h | inhibition, % at 8.34 µM | actives 5.9% (n = 77,000) | AID 624255;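 active = mean inhibition above about 93%, with at least 55% of replicates each passing it, limit read from the data, passing the limit was not always enough; inconclusive = only one of those two conditions holds; inactive = neither condition holds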
Pf Dd2 growth – inhibitors of Plasmodium falciparum Dd2 growth. actives 2.3% (n = 94,000). activity change, % at 10 µM. P. falciparum Dd2 growth, SYBR Green, 72 h; stronger effect = lower value. AID 1159554; in the data active = activity change below about -80%; inconclusive = no clear call, values can overlap the other calls
T cruzi growth-2 – inhibitors of T. cruzi proliferation. T. cruzi beta-gal in NIH3T3, GalScreen luminescence, 90 h. shares compounds with T cruzi growth-1. inhibition, % at 8.35 µM. actives 72% (n = 5,600);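 active = mean replicate inhibition above about 95% and at least 55% of replicates individually reaching it, limit read from the data; inconclusive = only one of the two criteria is met; inactive = neither criterion is met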
T cruzi growth-3 – Trypanosoma cruzi proliferation inhibition. shares compounds with T cruzi growth-1. T. cruzi beta-gal in NIH3T3, GalScreen luminescence, 90 h. inhibition, % at 2.09 µM. actives 21% (n = 5,600). AID 651740;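 active = mean inhibition above about 95%, with at least 55% of replicates also reaching it, limit read from the data; inconclusive = meets just one of the two conditions; inactive = meets neither condition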
NIH3T3 tox – kills mouse NIH/3T3 fibroblasts; shares compounds with T cruzi growth-1; NIH/3T3 viability, CellTiter-Glo ATP luminescence, 90 h; cytotoxicity (signal decrease), % at 8.35 µM; actives 14% (n = 5,600); AID 651742;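 active = mean signal decrease across replicates above about 35% based on untreated-well scatter, with enough replicates individually passing, limit read from the data; inconclusive = no rule stated though some were filed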
NIH3T3 tox 2 – cytotoxicity in mouse NIH/3T3 fibroblasts | AID 651744 | inhibition, % at 24.9 µM | actives 56% (n = 5,600) | NIH/3T3 viability, CellTiter-Glo ATP luminescence, 90 h | shares compounds with T cruzi growth-1;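 active = mean loss of cell viability signal at or above a set limit, and enough replicates individually reaching it; inconclusive = meets only the mean limit or only the replicate share; inactive = meets neither condition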
Numbers stand for hits. A selection: hits, their analogues and other compounds. The true share with any hit is near 6.8%.

Screening C[C@@H]1CCCCO[C@H](CN(C)C(=O)NC2CCCCC2)[C@H](C)CN([C@H](C)CO)C(=O)c2cc(NS(=O)(=O)c3ccccc3)ccc2O1 returned C diff growth inactive, T cruzi growth-1 105.6, Pf Dd2 growth inconclusive, T cruzi growth-2 inactive, T cruzi growth-3 inactive, NIH3T3 tox inactive and NIH3T3 tox 2 inactive.
`C[C@@H]1CN([C@@H](C)CO)C(=O)c2cccc(NC(=O)C3CCCCC3)c2O[C@@H]1CN(C)C(=O)Nc1ccc2c(c1)OCO2` gave C diff growth inactive, T cruzi growth-1 inactive and Pf Dd2 growth inactive.
`Cc1ccc(S(=O)(=O)Nc2ccc3c(c2)C(=O)N([C@@H](C)CO)C[C@H](C)[C@H](CN(C)C(=O)Nc2cccc4ccccc24)OCCCC[C@@H](C)O3)cc1` gave C diff growth inactive, T cruzi growth-1 inactive and Pf Dd2 growth inconclusive.
Screening O=C(C1CCCC1)N1CCCCN2[C@H](CO)[C@@H](c3ccc(C#CC4CC4)cc3)[C@H]2C1 returned C diff growth inactive, T cruzi growth-1 109, Pf Dd2 growth inactive, T cruzi growth-2 107, T cruzi growth-3 inactive, NIH3T3 tox inactive and NIH3T3 tox 2 49.
Screening C[C@H](CO)N1C[C@H](C)[C@@H](CN(C)CC2CCCCC2)OCCCC[C@H](C)Oc2ccc(NC(=O)Nc3ccc(F)cc3)cc2C1=O returned C diff growth inactive, T cruzi growth-1 114, Pf Dd2 growth inactive, T cruzi growth-2 98, T cruzi growth-3 111, NIH3T3 tox inactive and NIH3T3 tox 2 103.
C[C@@H]1CN([C@H](C)CO)C(=O)c2cc(NC(=O)NC3CCCCC3)ccc2O[C@@H](C)CCCCO[C@@H]1CN(C)S(=O)(=O)c1ccc(Cl)cc1 was read as C diff growth inactive and T cruzi growth-1 inactive.
For C[C@@H]1CN([C@@H](C)CO)C(=O)c2cccc(NC(=O)Nc3ccc4c(c3)OCO4)c2O[C@H]1CN(C)C(=O)Nc1ccccc1 the results were C diff growth inactive, T cruzi growth-1 inactive and Pf Dd2 growth inactive.
`C[C@@H]1CN([C@@H](C)CO)C(=O)c2cc(NC(=O)Nc3ccc(C(F)(F)F)cc3)ccc2O[C@@H](C)CCCCO[C@H]1CN(C)S(=O)(=O)c1cccs1` gave C diff growth inactive, T cruzi growth-1 100.0, Pf Dd2 growth inactive, T cruzi growth-2 104.9, T cruzi growth-3 112.4, NIH3T3 tox inactive and NIH3T3 tox 2 inactive.
CN(C)CC(=O)N1CCCCN2[C@H](CO)[C@@H](c3ccc(/C=C/c4ccccc4)cc3)[C@@H]2C1 was read as C diff growth inactive, T cruzi growth-1 inactive and Pf Dd2 growth inactive.
`CN(C)C(=O)C[C@H]1CC[C@@H]2[C@H](COC[C@H](O)CN2CC2CCCC2)O1` gave C diff growth inactive, T cruzi growth-1 inactive and Pf Dd2 growth inactive.
COc1cccc(S(=O)(=O)N2CCCCN3[C@H](C2)[C@H](c2ccc(-c4cccnc4)cc2)[C@@H]3CO)c1 was read as C diff growth inactive, T cruzi growth-1 105, Pf Dd2 growth inactive, T cruzi growth-2 103, T cruzi growth-3 inactive, NIH3T3 tox inactive and NIH3T3 tox 2 inactive.
Screening O=C(CC1CC1)N1CC2(C1)[C@H](c1ccccc1)[C@@H](CO)N2CC1CCOCC1 returned C diff growth inactive and Pf Dd2 growth inactive.
O=S(=O)(Cc1ccccc1)N1CCCCN2[C@H](CO)[C@H](c3ccc(-c4cccnc4)cc3)[C@@H]2C1 was read as C diff growth inactive, T cruzi growth-1 inactive and Pf Dd2 growth inactive.
`CS(=O)(=O)N1[C@@H](C#N)[C@@H](c2ccccc2)[C@@H]1CO` gave C diff growth inactive, T cruzi growth-1 inactive and Pf Dd2 growth inactive.
`CN(C)CCCNC(=O)[C@H]1[C@H](CO)[C@H]2Cn3c(ccc(C4=CCCCC4)c3=O)[C@@H]1N2Cc1cocn1` gave C diff growth inactive, T cruzi growth-1 inactive and Pf Dd2 growth inactive.
`CC(=O)N(C)C[C@@H]1Oc2cc(C#CCC3CCCC3)ccc2S(=O)(=O)N([C@@H](C)CO)C[C@@H]1C` gave C diff growth inactive, T cruzi growth-1 inactive and Pf Dd2 growth inactive.
`COc1ccc(NC(=O)Nc2cccc3c2O[C@@H](CN(C)Cc2ccc(C(=O)Nc4ccccc4N)cc2)[C@@H](C)CN([C@H](C)CO)C3=O)cc1` gave C diff growth inactive and Pf Dd2 growth inactive.
Screening C[C@@H]1CN([C@@H](C)CO)C(=O)c2cccc(N(C)C)c2O[C@H]1CN(C)Cc1ccc(Cl)c(Cl)c1 returned C diff growth inactive, T cruzi growth-1 inactive and Pf Dd2 growth inactive.
O=C(Nc1ccc(F)cc1)N[C@@H]1CC[C@H](CCn2cc(-c3ccccc3F)nn2)O[C@@H]1CO was read as C diff growth inactive.
C[C@H](CO)N1C[C@H](C)[C@H](CN(C)C(=O)Nc2ccc(C(F)(F)F)cc2)OCCCC[C@H](C)Oc2ccc(NC(=O)Nc3ccc4c(c3)OCO4)cc2C1=O was read as C diff growth inactive, T cruzi growth-1 111, Pf Dd2 growth inactive, T cruzi growth-2 100, T cruzi growth-3 109, NIH3T3 tox inactive and NIH3T3 tox 2 inactive.
CCCNC(=O)[C@@H]1[C@@H](CO)[C@@H]2Cn3c(cccc3=O)[C@@H]2N1Cc1ccccc1Cl was read as C diff growth inactive and T cruzi growth-1 inactive.
`CN1CCN(C(=O)C[C@@H]2CC[C@@H]3[C@H](COC[C@H](O)CN3S(=O)(=O)c3cccc(Cl)c3)O2)CC1` gave T cruzi growth-1 inactive and Pf Dd2 growth inactive.
`C[C@H]1CN([C@@H](C)CO)C(=O)c2cc(NC(=O)c3ccncc3)ccc2O[C@H]1CN(C)S(=O)(=O)c1ccccc1` gave C diff growth inactive, T cruzi growth-1 inactive and Pf Dd2 growth inactive.
C[C@@H]1CN([C@H](C)CO)C(=O)c2cc(/C=C/c3ccccc3)cnc2O[C@H]1CN(C)C(=O)c1ccc2c(c1)OCO2 was read as C diff growth inactive and Pf Dd2 growth inactive.
O=C(Cc1ccccc1)N1CC[C@@H]2[C@H]1c1cc(-c3ccc(F)cc3)ccc1N[C@@H]2CO was read as C diff growth inactive, T cruzi growth-1 inactive and Pf Dd2 growth inactive.
Screening CC(C)C#Cc1cnc2c(c1)C(=O)N([C@H](C)CO)C[C@@H](C)[C@H](CN(C)Cc1cccc(F)c1)O2 returned C diff growth inactive, T cruzi growth-1 inactive and Pf Dd2 growth inactive.

Assay outcomes deposited in PubChem by Broad Institute.
